In PubChem BioAssay (Tox21):
Inconclusive results are not listed. Entries that show only a call come without a potency. Active and inactive are the calls of the source. Unless noted, calls follow the shape of the dose curve; as a rule, active = well fitted curve in the direction sought with a large enough effect in the repeat runs; inconclusive = weak or mixed curves; inactive = no such curve, though single readings can be large; an effect the other way counts as inactive or inconclusive.

Legend:
[1] = qHTS assay to identify small molecule antagonists of the thyroid receptor (TR) signaling pathway - cell viability counter screen (AID 743064); also: nearly all actives have a fitted effect of over 50% in size
Method in brief: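 In rat pituitary GH3.TRE-Luc reporter cells co-exposed to compound and 1 nM T3 for 23.5 h, cytotoxicity was assessed with CellTiter-Fluor in the same wells, read by fluorescence.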

[2] = qHTS assay to identify small molecule antagonists of the thyroid receptor (TR) signaling pathway (AID 743065); also: series mostly up to about 70 µM; nearly all actives have a fitted effect of over 55% in size
Method in brief: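 GH3.TRE-Luc rat pituitary cells (two TREs driving luciferase) were dosed with compound, then stimulated with 1 nM T3 (final) for 23.5 h at 37 C. ONE-Glo luminescence was the read-out, with CellTiter-Fluor fluorescence as the cytotoxicity counter-screen.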

[3] = system: thyroid hormone receptor (rat, GH3 cells); assay: qHTS assay to identify small molecule agonists of the thyroid receptor (TR) signaling pathway (AID 743066; calls by dose curve)
[4] = molecular target: Estrogen receptor (Homo sapiens) (UniProt P03372); assay: qHTS assay to identify small molecule antagonists of the estrogen receptor alpha (ER-alpha) signaling pathway (AID 743069; active = well fitted curve in the direction sought with a large enough effect in the signal ratio in the repeat runs, not every such curve was filed as active; the % refers to the signal ratio)
Chain of Estrogen receptor (Homo sapiens) (P03372 whole entry, looked up): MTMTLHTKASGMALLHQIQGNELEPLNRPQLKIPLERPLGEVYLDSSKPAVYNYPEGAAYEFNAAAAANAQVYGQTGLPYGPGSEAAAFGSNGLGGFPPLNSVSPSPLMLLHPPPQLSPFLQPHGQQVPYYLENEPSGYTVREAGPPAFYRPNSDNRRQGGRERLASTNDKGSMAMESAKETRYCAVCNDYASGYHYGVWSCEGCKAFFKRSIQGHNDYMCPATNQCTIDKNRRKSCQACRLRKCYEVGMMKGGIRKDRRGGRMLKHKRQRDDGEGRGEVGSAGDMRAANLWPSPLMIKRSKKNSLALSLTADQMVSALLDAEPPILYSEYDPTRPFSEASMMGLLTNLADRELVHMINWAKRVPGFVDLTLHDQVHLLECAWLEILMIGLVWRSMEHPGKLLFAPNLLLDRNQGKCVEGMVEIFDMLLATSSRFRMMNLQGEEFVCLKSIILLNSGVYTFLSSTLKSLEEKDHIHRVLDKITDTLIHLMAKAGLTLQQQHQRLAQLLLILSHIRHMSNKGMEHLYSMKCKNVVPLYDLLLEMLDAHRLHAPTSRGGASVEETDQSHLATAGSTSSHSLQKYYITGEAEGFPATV
Method in brief: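 Beta-lactamase FRET fluorescence is read after 2 hr at room temperature with LiveBLAzer B/G substrate. Before that, ER-alpha-bla HEK293 cells sit 4 hr after plating, then receive compound plus 17beta-estradiol and incubate 18 hr at 37C.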

[5] = qHTS assay to identify small molecule antagonists of the estrogen receptor alpha (ER-alpha) signaling pathway - cell viability counter screen (AID 743074; calls by dose curve;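 also: HEK293 cells carrying ER-alpha-UAS-bla reporter stimulated with 17beta-estradiol; nearly all actives have a fitted effect of over 45% in size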)
[6] = molecular target: Estrogen receptor (Homo sapiens) (UniProt P03372); assay: qHTS assay to identify small molecule agonists of the estrogen receptor alpha (ER-alpha) signaling pathway (AID 743075; calls by dose curve;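 also: HEK293 GripTite cells with ER-alpha and UAS-driven beta-lactamase reporter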)
[7] = molecular target: Estrogen receptor (Homo sapiens) (UniProt P03372); assay: qHTS assay to identify small molecule agonists of the estrogen receptor alpha (ER-alpha) signaling pathway using the BG1 cell line (AID 743079); also: nearly all actives have a fitted effect of over 20% in size
[8] = qHTS assay to identify small molecule antagonists of the estrogen receptor alpha (ER-alpha) signaling pathway using the BG1 cell line - cell viability counter screen (AID 743081);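 also: compound given together with 17beta-estradiol as the ER stimulus; series mostly up to about 70 µM; nearly all actives have a fitted effect of over 45% in size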
[9] = molecular target: Aromatase (Homo sapiens) (UniProt P11511); assay: qHTS assay to identify aromatase inhibitors (AID 743083); also: series mostly up to about 70 µM; nearly all actives have a fitted effect of over 55% in size
Chain of Aromatase (Homo sapiens) (P11511 whole entry, looked up): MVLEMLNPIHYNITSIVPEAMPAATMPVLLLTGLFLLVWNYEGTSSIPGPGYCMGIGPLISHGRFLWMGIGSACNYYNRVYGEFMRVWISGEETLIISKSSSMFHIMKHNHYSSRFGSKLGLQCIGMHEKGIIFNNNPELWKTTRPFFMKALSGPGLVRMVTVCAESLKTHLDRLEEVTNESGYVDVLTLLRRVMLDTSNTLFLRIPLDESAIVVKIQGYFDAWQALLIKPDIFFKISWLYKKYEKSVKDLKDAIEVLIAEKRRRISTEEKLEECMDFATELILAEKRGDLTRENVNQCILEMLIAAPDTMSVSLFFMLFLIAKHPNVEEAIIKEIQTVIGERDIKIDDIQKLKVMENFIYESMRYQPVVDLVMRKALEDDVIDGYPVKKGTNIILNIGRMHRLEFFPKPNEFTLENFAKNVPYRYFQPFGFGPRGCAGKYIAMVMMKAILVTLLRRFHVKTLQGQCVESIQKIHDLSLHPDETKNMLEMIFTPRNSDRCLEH

[10] = qHTS assay to identify aromatase inhibitors - cell viability counter screen (AID 743084);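 also: cells stimulated with testosterone during compound exposure; nearly all actives have a fitted effect of over 55% in size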
[11] = molecular target: Aryl hydrocarbon receptor (Homo sapiens) (UniProt P35869); assay: qHTS assay to identify small molecule that activate the aryl hydrocarbon receptor (AhR) signaling pathway (AID 743085);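 also: HG2L7.5c1 human HepG2 liver cells with stably integrated DRE-driven firefly reporter; series mostly up to about 70 µM; nearly all actives have a fitted effect of over 15% in size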
Chain of Aryl hydrocarbon receptor (Homo sapiens) (P35869 whole entry, looked up): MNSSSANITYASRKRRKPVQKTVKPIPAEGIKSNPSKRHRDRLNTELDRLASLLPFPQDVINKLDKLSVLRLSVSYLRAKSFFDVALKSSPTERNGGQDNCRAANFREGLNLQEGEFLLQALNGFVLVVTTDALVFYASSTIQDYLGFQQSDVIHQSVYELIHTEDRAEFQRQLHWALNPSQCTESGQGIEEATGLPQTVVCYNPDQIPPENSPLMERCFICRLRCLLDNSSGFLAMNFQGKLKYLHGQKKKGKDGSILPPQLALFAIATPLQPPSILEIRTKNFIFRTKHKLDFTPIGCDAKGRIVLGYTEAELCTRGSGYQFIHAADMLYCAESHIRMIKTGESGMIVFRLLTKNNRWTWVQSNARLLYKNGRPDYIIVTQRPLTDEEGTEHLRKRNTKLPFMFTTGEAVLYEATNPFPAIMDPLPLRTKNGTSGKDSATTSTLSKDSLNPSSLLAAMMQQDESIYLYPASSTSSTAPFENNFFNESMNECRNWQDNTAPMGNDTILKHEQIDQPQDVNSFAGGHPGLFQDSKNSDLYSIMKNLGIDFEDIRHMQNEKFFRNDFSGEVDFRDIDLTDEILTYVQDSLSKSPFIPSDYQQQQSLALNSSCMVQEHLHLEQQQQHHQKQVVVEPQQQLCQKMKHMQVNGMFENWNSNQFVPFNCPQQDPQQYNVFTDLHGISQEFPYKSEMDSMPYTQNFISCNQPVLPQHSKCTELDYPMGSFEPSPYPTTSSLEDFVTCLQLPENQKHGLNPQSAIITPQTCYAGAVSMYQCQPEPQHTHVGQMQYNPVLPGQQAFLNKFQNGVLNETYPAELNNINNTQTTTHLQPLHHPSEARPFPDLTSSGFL
Method in brief: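 AhR agonist activity is inferred from enhanced light output of a DRE-controlled firefly luciferase reporter in HepG2 cells, measured with ONE-Glo following 24 h treatment at 37C.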

[12] = qHTS assay to identify small molecule that activate the aryl hydrocarbon receptor (AhR) signaling pathway - cell viability counter screen (AID 743086);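 also: HepG2 liver cells carrying the AhR DRE luciferase reporter; series mostly up to about 70 µM; nearly all actives have a fitted effect of over 45% in size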
Method in brief: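 HepG2-AhR-luc (HG2L7.5c1) cells, 4000/well, treated 24 h at 37 C with compound; viability measured as CellTiter-Fluor fluorescence after 30 min in the same wells as the luciferase read.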

[13] = molecular target: Peroxisome proliferator-activated receptor gamma (Homo sapiens) (UniProt P37231); assay: qHTS assay to identify small molecule agonists of the peroxisome proliferator-activated receptor gamma (PPARg) signaling pathway (AID 743094; active = well fitted activation curve with a large enough effect in the signal ratio in the repeat runs, not every such curve was filed as active; the % refers to the signal ratio)
Chain of Peroxisome proliferator-activated receptor gamma (Homo sapiens) (P37231 whole entry, looked up): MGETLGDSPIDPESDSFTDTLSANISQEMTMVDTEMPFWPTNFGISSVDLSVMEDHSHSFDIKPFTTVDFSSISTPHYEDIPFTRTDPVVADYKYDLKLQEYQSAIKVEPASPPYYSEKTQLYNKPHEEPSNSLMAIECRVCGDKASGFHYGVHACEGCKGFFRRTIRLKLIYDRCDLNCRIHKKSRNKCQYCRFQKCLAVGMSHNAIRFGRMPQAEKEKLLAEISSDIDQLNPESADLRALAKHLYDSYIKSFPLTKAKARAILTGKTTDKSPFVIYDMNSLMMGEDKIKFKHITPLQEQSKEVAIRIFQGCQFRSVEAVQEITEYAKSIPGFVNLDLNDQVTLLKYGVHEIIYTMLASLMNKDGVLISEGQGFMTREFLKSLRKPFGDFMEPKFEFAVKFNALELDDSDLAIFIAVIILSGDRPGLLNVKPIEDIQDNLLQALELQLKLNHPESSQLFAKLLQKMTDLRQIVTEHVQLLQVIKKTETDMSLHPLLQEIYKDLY
Method in brief: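 Fluorescence-based beta-lactamase readout in HEK293H PPARg UAS-bla cells after 17 h compound exposure (37C) and 1 h B/G FRET substrate incubation at room temperature.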

[14] = molecular target: Peroxisome proliferator-activated receptor gamma (Homo sapiens) (UniProt P37231); assay: qHTS assay to identify small molecule antagonists of the peroxisome proliferator-activated receptor gamma (PPARg) signaling pathway (AID 743191; calls by dose curve; also: series mostly up to about 63 µM; nearly all actives have a fitted effect of over 30% in size)
Method in brief: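 GeneBLAzer PPARg UAS-bla HEK293H cells, 5 h post-plating, exposed to compounds 17 h at 37C. LiveBLAzer B/G FRET substrate added for 1 h at room temperature; beta-lactamase reporter read by fluorescence intensity.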

[15] = qHTS assay to identify small molecule antagonists of the peroxisome proliferator-activated receptor gamma (PPARg) signaling pathway - cell viability counter screen (AID 743194); also: nearly all actives have a fitted effect of over 55% in size
Method in brief: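 Cytotoxicity counter screen in PPARg-bla HEK293H cells, same wells as reporter assay. Compounds plus 50 nM rosiglitazone (final) for 17 h at 37 C, then viability read by CellTiter-Glo luminescence.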

[16] = qHTS assay for small molecule agonists of the antioxidant response element (ARE) signaling pathway (AID 743202; active = well fitted activation curve with a large enough effect in the signal ratio in the repeat runs, not every such curve was filed as active; the % refers to the signal ratio; also: potency is read from the fitted curve at half-maximal effect)
Method in brief: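 HepG2 ARE-bla reporter line, 2,000 cells/well; 5 h preincubation 37 C/5% CO2; compound (DMSO) 16 h 37 C; B/G FRET substrate 2 h RT; fluorescence intensity.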

[17] = qHTS assay for small molecule agonists of the antioxidant response element (ARE) signaling pathway - cell viability counter screen (AID 743203; calls by dose curve; also: nearly all actives have a fitted effect of over 55% in size)
Method in brief: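 Parallel cytotoxicity read-out for the ARE-bla screen: HepG2 reporter cells, 16 hrs with compounds, then CellTiter-Glo luminescence.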

[18] = qHTS assay for small molecule activators of the heat shock response signaling pathway - cell viability counter screen (AID 743209); also: nearly all actives have a fitted effect of over 50% in size
Method in brief: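 To flag cytotoxic compounds, HSE-bla HeLa cells plated at 1500 cells/well were dosed for 5 h at 37 C, followed by the reporter FRET read and then CellTiter-Glo, with luminescence recorded 30 min after reagent addition.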

[19] = qHTS assay for small molecule activators of the heat shock response signaling pathway (AID 743210; active = well fitted activation curve with a large enough effect in the signal ratio in the repeat runs, with a control signal flat, not every such curve was filed as active; the % refers to the signal ratio;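 also: HeLa cells with beta-lactamase reporter driven by heat shock elements; series mostly up to about 63 µM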)
Method in brief: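 Beta-lactamase reporter read-out: FRET substrate fluorescence after 2.5 h at RT, following 5 h compound treatment at 37 C of HeLa cells carrying HSE-driven bla reporter; quantitative HTS format.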

[20] = qHTS assay to identify small molecule antagonists of the estrogen receptor alpha (ER-alpha) signaling pathway using the BG1 cell line (AID 743080; calls by dose curve;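 also: BG1 cells stimulated with 17beta-estradiol alongside compound; series mostly up to about 70 µM; nearly all actives have a fitted effect of over 25% in size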)
Method in brief: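 After 5 days in phenol-red-free 10% charcoal-stripped FBS medium, BG1-Luc-4E2 cells were seeded, left 24 h at 37 C, co-treated with compounds and 17beta-estradiol for 21.5 h, then assayed for viability and luciferase.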

Row | Compound | Potency [1] | Potency [2] | Potency [3] | Potency [4] | outcome [5] | Potency [6] | Potency [7] | outcome [8] | Potency [9] | Potency [10] | Potency [11] | Potency [12] | outcome [13] | outcome [14] | Potency [15] | Potency [16] | outcome [17] | outcome [18] | outcome [19] | Potency [20]
1 | CCCc1ccc(N)cc1 | inactive | inactive | inactive | inactive | inactive | inactive | inactive | inactive | inactive | inactive | inactive | inactive | inactive | inactive | inactive | inactive | inactive | inactive | inactive | 
2 | O=C(O)CCNC(=O)c1ccc(N=Nc2ccc(O)c(C(=O)O)c2)cc1 | inactive | inactive | inactive | inactive | inactive | inactive | inactive |  | inactive |  | inactive |  | inactive |  |  | inactive | inactive | inactive |  | inactive
3 | C=CCn1c(=O)n([C@@H]2O[C@H](CO)[C@@H](O)[C@H]2O)c2nc(N)[nH]c(=O)c21 | inactive | inactive | inactive | inactive | inactive | inactive | inactive | inactive | inactive | inactive | inactive | inactive | inactive |  |  | inactive | inactive | inactive |  | inactive
4 | NS(=O)(=O)c1cc2c(cc1Cl)NC(CSCc1ccccc1)=NS2(=O)=O | inactive | inactive | inactive | inactive | inactive | inactive | inactive | inactive | inactive | inactive | inactive |  | inactive |  |  |  | inactive | inactive | inactive | inactive
5 | C1CCCCCCCCCCC1 | inactive | inactive | inactive | inactive | inactive | inactive | inactive | inactive | inactive | inactive | inactive |  |  |  | inactive | inactive |  | inactive | inactive | inactive
6 | CC(C)CCCCCCN | inactive | inactive | inactive | inactive | inactive | inactive | inactive | inactive | inactive |  | inactive | inactive | inactive | inactive |  | inactive | inactive | inactive | inactive | inactive
7 | CC(=O)N[C@@H](CCC(N)=O)C(=O)O | inactive | inactive | inactive | inactive | inactive | inactive | inactive |  | inactive | inactive | inactive |  | inactive |  | inactive | inactive | inactive | inactive | inactive | inactive
8 | CNc1ncnc2nc[nH]c12 | inactive | inactive | inactive | inactive | inactive | inactive | inactive | inactive | inactive | inactive | inactive | inactive | inactive |  | inactive |  | inactive | inactive | inactive | inactive
9 | Nc1ccc2cc(S(=O)(=O)O)ccc2c1 | inactive | inactive | inactive | inactive | inactive | inactive | inactive | inactive | inactive | inactive | inactive |  |  |  | inactive |  |  | inactive | inactive | inactive
10 | CCOC(=O)Nc1ccc2c(c1)N(C(=O)CCN1CCOCC1)c1ccccc1S2 | inactive | inactive | inactive | inactive | inactive | inactive | inactive | inactive | inactive | inactive | inactive |  | inactive |  | inactive | 11.9 µM (active) | inactive | inactive | inactive | inactive
11 | CO[Si](CCCNCCC[Si](OC)(OC)OC)(OC)OC | inactive | inactive | inactive | inactive | inactive | inactive | inactive | inactive | inactive | inactive | inactive |  | inactive |  | inactive | inactive |  | inactive | inactive | inactive
12 | NC(=O)Nc1nc2ccccc2[nH]1 | inactive | inactive | inactive | inactive | inactive | inactive | inactive | inactive | inactive | inactive |  | inactive | inactive | inactive |  |  | inactive | inactive |  | inactive
13 | CCCOc1ccccc1-c1nc2n[nH]nc2c(=O)[nH]1 | inactive | inactive | inactive | inactive | inactive | inactive | inactive | inactive | inactive | inactive |  |  | inactive |  |  | inactive | inactive | inactive | inactive | inactive
